The source of these data is ChEMBL document CHEMBL3988442, “University of Dundee, Small-Polar-MMV Screening Library” (2021).

For some of these results: Measured potencies and affinities stand elsewhere.

What all share (design): scale not given: direction of the effect not stated beside the values
The target of test [1] is Protein translocase subunit SecA (Escherichia coli (strain K12)) (UniProt P10408). Kind of test: Assay to Identify E. coli SecA ATPase Inhibitors. The class given is functional. Conditions: 30 µM.
Sequence of Protein translocase subunit SecA (Escherichia coli (strain K12)) (P10408 whole entry): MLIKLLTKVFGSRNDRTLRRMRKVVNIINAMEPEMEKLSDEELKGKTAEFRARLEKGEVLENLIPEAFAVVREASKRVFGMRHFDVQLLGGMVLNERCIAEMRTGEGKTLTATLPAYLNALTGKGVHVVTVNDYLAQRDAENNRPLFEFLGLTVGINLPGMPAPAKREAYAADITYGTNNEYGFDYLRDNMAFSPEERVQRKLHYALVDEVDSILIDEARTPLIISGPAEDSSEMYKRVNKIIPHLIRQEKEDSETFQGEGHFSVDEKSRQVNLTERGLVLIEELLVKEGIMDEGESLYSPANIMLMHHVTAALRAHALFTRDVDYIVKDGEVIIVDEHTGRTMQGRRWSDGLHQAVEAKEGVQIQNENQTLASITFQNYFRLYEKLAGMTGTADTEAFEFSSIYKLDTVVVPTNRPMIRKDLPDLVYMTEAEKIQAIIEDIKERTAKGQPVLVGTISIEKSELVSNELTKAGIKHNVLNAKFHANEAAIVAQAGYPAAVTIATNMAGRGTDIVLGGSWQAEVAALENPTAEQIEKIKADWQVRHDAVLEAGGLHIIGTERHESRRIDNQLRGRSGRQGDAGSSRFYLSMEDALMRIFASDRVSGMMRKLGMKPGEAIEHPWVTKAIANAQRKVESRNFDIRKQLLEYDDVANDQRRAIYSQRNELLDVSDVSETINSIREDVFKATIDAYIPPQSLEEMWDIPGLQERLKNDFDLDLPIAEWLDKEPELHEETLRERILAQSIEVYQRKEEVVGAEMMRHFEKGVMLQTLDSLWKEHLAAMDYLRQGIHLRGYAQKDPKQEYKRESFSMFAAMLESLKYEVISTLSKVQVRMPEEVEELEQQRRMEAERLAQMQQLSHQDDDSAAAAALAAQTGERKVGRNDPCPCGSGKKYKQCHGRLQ
Test [2] addresses T1, Ubiquitin-activating enzyme e1, putative (Leishmania donovani (strain BPK282A1)) (UniProt E9BSI1).
T1 sequence (whole entry): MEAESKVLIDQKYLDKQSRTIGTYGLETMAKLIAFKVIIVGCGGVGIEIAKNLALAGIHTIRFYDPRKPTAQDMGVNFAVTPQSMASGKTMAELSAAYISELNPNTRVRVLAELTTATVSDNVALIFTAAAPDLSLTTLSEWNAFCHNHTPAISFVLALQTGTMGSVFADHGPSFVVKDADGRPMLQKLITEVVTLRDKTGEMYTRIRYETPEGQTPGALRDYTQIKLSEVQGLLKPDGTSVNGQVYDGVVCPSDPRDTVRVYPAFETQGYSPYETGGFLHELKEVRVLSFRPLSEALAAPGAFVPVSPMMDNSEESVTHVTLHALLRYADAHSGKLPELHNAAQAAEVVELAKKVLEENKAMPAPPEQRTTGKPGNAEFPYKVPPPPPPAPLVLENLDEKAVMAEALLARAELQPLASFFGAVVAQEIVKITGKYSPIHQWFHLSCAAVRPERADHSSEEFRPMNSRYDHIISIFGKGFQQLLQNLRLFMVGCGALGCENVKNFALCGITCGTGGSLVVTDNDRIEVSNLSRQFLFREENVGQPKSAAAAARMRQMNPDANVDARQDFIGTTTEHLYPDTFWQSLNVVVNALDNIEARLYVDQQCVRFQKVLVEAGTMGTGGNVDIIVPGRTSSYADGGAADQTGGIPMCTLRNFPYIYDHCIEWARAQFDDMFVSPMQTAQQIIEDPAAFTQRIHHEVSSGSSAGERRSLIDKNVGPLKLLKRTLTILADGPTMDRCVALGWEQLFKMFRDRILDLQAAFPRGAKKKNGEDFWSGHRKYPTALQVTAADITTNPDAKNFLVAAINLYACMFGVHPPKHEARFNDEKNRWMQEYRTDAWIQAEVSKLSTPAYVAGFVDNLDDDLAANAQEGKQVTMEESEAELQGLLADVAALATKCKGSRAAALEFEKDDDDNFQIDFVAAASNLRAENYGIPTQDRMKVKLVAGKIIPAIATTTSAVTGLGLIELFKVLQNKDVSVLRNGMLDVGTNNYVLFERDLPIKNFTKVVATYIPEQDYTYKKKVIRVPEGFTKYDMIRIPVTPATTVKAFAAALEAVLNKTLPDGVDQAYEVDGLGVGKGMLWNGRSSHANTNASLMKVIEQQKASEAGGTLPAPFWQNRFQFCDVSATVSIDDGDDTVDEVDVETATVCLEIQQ
Kind of test: Leishmania donovani Ubiquitin Activating Enzyme (LdE1). The class given is functional. The following applies: 30 µM.

In test [3] the target is AMP-activated protein kinase, AMPK (Homo sapiens) (UniProt P54646+O43741+P54619+Q9UGJ0+Q9Y478+Q13131+Q9UGI9). The experiment in a line: AMP-dependent Kinase enzyme assay. An in vitro enzyme assay that detects ADP turnover that is directly proportional to AMPK activity. This uses naive AMPK that is activated during the assay with MK-8722. The class given is functional. The following applies: 30 µM.

Test [4] concerns the target Sialic acid-binding Ig-like lectin 9 (Homo sapiens) (UniProt Q9Y336). Kind of test: Hs-Siglec9 ALPHAscreen SOP 20170721. The following applies: 10 µM.
Another test relates to Trypanosoma cruzi. The experiment in a line: Trypanosoma cruzi phosphomannomutase and mannose-1-phosphate guanylyltransferase assay. The following applies: 10 µM. The class given is functional.
Test [5] concerns the target T2, Arginase-2, mitochondrial (Homo sapiens) (UniProt P78540).
T2 sequence (whole entry): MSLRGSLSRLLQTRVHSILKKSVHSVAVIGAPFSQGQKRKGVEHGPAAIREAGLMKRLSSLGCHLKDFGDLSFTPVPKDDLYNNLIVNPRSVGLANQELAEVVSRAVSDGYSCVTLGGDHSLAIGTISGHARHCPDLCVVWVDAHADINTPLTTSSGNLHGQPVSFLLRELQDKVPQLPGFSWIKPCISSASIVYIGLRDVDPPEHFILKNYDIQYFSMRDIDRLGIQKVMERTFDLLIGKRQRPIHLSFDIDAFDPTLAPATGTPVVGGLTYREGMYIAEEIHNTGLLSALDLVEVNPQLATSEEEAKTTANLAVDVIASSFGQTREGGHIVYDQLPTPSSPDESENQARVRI
The experiment in a line: in vitro enzyme assay to detect the production of urea directly proportional to the activity of Arginase II. Further: in the data most compounds retested in dose-response had high values. The class given is functional. Conditions: 33.3 µM.

The target of test [6] is T3, Proteasome subunit beta (Trypanosoma cruzi) (UniProt O96673).
T3 sequence (whole entry): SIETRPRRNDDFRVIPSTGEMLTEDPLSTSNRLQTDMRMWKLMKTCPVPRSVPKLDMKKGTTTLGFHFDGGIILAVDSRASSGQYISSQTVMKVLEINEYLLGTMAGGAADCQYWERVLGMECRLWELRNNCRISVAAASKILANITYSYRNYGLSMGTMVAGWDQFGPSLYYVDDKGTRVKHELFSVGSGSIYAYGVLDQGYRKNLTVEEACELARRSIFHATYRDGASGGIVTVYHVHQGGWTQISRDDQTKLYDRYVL
Kind of test: Trypanosoma cruzi proteasome chymotrypsin-like activity (TcProtChymo) assay. Further: in the data most compounds retested in dose-response had high values. The class given is functional. The following applies: 9.37 µM.

The species named for the next test is Homo sapiens. The experiment in a line: To identify inhibition of the IFN signalling (Jak-Stat) pathway via expression of an eGFP reporter gene under the control of an IFN-stimulated response element (ISRE) containing MxA promoter. The class given is functional. The following applies: 30 µM.
Test [7] addresses T4, Tyrosyl-tRNA synthetase, putative (Trypanosoma cruzi (strain CL Brener)) (UniProt Q4DSP6).
T4 sequence (whole entry): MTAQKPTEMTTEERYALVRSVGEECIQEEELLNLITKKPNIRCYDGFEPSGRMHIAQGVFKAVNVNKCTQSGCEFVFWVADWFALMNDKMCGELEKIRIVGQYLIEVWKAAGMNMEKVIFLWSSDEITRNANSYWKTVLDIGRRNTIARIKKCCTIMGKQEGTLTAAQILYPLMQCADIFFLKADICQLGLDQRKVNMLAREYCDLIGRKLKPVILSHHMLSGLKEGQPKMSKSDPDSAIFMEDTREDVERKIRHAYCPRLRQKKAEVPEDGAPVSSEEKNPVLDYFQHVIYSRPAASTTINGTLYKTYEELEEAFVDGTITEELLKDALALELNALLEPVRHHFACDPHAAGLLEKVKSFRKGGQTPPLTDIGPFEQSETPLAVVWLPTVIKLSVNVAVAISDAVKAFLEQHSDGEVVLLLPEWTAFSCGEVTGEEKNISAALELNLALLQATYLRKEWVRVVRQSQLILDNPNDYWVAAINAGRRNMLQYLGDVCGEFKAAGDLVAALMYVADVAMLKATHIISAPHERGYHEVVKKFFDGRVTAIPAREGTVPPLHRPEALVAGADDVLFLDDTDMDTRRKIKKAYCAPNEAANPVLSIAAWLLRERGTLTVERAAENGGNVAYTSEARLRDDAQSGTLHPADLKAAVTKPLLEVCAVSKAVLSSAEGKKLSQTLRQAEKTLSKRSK
The experiment in a line: Trypanosoma cruzi tyrosyl tRNA synthetase (TcYRS) _High Tyrosine SOP. Further: in the data most compounds retested in dose-response had high values. The class given is functional. Conditions: 30 µM.

Test [8] addresses T4, Tyrosyl-tRNA synthetase, putative (Trypanosoma cruzi (strain CL Brener)). Kind of test: Trypanosoma cruzi tyrosyl tRNA synthetase (TcYRS) SOP. The following applies: 30 µM. The class given is functional.
The target in test [9] is Chromo domain-containing protein 1 (Saccharomyces cerevisiae (strain ATCC 204508 / S288c) (Baker's yeast)) (UniProt P32657). The experiment in a line: ScCHD-1 Enzyme Inhibition Assay. Further: in the data most compounds retested in dose-response had high values. The class given is functional. The following applies: 30 µM.
Sequence of Chromo domain-containing protein 1 (Saccharomyces cerevisiae (strain ATCC 204508 / S288c) (Baker's yeast)) (P32657 whole entry, the tested form may be a part): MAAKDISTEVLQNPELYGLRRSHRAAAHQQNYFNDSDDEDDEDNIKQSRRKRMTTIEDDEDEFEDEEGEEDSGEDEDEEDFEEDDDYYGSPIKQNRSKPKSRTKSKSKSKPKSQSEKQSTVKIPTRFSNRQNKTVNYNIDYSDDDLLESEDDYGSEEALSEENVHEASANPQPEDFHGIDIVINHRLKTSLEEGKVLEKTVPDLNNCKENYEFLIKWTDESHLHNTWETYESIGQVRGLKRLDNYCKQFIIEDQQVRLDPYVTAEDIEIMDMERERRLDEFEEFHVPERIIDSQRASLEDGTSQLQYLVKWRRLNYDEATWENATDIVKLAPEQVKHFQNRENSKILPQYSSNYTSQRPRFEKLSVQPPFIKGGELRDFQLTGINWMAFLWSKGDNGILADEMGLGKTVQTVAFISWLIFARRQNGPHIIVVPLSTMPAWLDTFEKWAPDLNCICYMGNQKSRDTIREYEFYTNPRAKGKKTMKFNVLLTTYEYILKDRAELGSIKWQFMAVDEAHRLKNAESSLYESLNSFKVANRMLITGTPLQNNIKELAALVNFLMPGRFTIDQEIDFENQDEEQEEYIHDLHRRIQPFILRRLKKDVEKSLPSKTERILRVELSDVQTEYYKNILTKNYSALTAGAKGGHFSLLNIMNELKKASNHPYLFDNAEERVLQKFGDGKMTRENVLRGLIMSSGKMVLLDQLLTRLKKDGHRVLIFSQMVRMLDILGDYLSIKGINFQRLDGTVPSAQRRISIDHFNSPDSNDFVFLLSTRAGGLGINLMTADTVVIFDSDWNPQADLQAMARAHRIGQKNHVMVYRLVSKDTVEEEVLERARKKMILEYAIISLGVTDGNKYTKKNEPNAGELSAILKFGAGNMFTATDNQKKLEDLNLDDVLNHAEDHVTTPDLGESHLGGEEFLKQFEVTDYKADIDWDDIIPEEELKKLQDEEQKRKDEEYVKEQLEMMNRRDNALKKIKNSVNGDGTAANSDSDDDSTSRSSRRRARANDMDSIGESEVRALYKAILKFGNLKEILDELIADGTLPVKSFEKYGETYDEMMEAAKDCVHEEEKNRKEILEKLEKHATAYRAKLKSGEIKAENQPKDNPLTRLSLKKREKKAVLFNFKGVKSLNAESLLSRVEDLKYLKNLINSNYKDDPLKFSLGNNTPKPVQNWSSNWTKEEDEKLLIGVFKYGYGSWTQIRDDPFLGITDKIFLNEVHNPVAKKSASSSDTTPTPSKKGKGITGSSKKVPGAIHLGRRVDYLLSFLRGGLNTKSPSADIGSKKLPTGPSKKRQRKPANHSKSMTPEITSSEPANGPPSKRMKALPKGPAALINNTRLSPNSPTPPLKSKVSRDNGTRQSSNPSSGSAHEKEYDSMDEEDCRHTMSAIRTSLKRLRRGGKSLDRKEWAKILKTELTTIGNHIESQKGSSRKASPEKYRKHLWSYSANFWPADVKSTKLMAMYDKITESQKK

Sequence of Sialic acid-binding Ig-like lectin 9 (Homo sapiens) (Q9Y336 whole entry): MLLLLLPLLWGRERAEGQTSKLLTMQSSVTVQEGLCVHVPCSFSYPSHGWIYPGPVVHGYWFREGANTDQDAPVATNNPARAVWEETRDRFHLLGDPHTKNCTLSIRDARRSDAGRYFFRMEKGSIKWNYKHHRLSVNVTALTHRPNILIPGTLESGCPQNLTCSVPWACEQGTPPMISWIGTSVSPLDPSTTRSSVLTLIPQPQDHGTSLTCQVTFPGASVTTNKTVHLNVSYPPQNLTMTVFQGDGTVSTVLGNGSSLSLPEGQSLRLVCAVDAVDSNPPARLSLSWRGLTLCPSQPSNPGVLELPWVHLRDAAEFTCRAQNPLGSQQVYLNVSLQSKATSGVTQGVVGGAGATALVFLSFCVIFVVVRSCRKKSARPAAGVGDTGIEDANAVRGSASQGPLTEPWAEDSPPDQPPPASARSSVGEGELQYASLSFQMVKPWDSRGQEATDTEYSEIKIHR

Turning to `Cc1nc(CN2C(=O)C[C@@H]3[C@@H]2CCN3C(=O)C2CCOCC2)cs1`, the Percent Effect in [1] was -0.279%; in test [2], 8.22%; in test [3], -5.72%; in [4] it was 3.96%; in the test on Trypanosoma cruzi, 4.17%; in [5] it was -5.19%. In addition, the Percent Effect in test [6] was 8.82%; in the test filed under Homo sapiens it was -4.21%; in test [7] it was 1.04%; in [8], -3.7%; in test [9] it was -3.04%.

Consider `CCC(=O)NCc1cc(Br)c(OC)c(OC)c1`, for which the Percent Effect in test [1] is -7.41%; in test [2] it was 5.33%; in test [3], -0.145%; in test [4] it was 4.49%; in the test with Trypanosoma cruzi, 4.19%; in [5], -9.9%. Further, the Percent Effect is 5.75% in test [6]; -1.33% in the test filed under Homo sapiens; 1.64% in test [7]; 11.1% in [8]; -3.06% in test [9].

Consider `Cc1nc(NCCc2ccc(Cl)cc2)cc(C(=O)N2CCOCC2)n1`, for which the Percent Effect was 0.862% in [1]; 5.2% in test [2]; -3.84% in test [3]; 11.5% in test [4]; 3.64% with Trypanosoma cruzi; -44.1% in test [5]. Further, the Percent Effect is 9.98% in test [6]; 23.7% in the test filed under Homo sapiens; 7.53% in test [7]; 16.1% in test [8]; -2.1% in [9].

For `CC(C)NS(=O)(=O)c1cc(C(=O)O)cc(-c2ccc(CN(C)C)cc2)c1`, the Percent Effect in test [1] was -8.02%; in test [2], 0%; in [3], 5.48%; in [4] it was -7.27%; in the test on Trypanosoma cruzi, -3.81%; in [5], -0.248%. The Percent Effect is 13.7% in test [6]; 0.283% in the test filed under Homo sapiens; 0% in test [7]; 1.24% in test [8]; -4.61% in test [9].

Regarding `CC(Sc1nnnn1C1CCOCC1)C(=O)NC1CCCCC1` (stereo not drawn), the Percent Effect was -6.54% in [1]; 2.67% in test [2]; -2.78% in test [3]; 37.4% in test [4]; 3.21% with Trypanosoma cruzi; 3.65% in test [5]. Moreover, the Percent Effect in [6] was 13.8%; in the test listed under Homo sapiens, 24.9%; in test [7] it was 7.1%; in [8] it was 16.1%; in test [9], -4.98%.

For `O=C(O)c1ccn(-c2ccccc2NS(=O)(=O)c2ccccc2)n1`, the Percent Effect in [1] is -4.7%; in test [2], 0%; in test [3] it was 0.362%; in test [4], 0.187%; in the test with Trypanosoma cruzi, -5.16%; in [5], 2.08%. Besides, the Percent Effect in test [6] was 9.24%; in the test listed under Homo sapiens, 7.84%; in test [7], 3.83%; in test [8] it was 3.7%; in test [9], -5.14%.

Consider `CCc1nc2n(n1)CC(NCC(=O)Nc1cc(C)on1)CC2` (stereo not drawn), for which the Percent Effect was -7.96% in test [1]; 5.06% in test [2]; -1.49% in test [3]; 2.07% in [4]; -7.27% in the test on Trypanosoma cruzi; 0.38% in test [5]. The Percent Effect is 17.1% in [6]; 22.4% in the test filed under Homo sapiens; -3.45% in test [7]; -8.86% in test [8]; -4.18% in [9].

Turning to `Nc1nccc(NCc2cc3n(n2)CCCN(C2CCCCC2)C3)n1`, the Percent Effect is -1.87% in test [1]; 13.7% in test [2]; -1.77% in test [3]; 1.73% in test [4]; -0.198% in the test with Trypanosoma cruzi; -1.2% in [5]. Also, the Percent Effect in [6] was 24.4%; in the test listed under Homo sapiens, 2.07%; in test [7], 9.38%; in [8] it was 23.5%; in test [9] it was -4.35%.
